# Results as given in the supplement of paper PMC12067926.
# Compound: COc1c(Cl)ccc(Cl)c1C(=O)O
# Assay: relative growth (AUC of 72 h growth curve relative to DMSO control, dAUC) (ratio); higher = more growth (less inhibition), active = hit call of the paper
# Settings: 20 µM;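 active = growth AUC significantly below the DMSO wells by Dunnett test; inactive = the rest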
# Procedure: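 Environmental bacterial isolates (Iceland stream sediment and Silwood Park soil) and whole stream-sediment communities were grown in LB from a 1:100 dilution with each pesticide at 20 µM (1% DMSO). A600 was read hourly for 72 h and the area under a spline-fitted growth curve (AUC) was computed. dAUC is the mean AUC of 3 biological replicates divided by the mean AUC of the DMSO controls. Significance was tested by Dunnett's test against the DMSO control.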
row,Target,relative growth
1,Argrobacterium 1 (Agrobacterium sp.),1.01 (inactive)
2,Pseudomonas 4 (Pseudomonas peli),1.01 (inactive)
3,Arthrobacter 2 (Arthrobacter humicola),1.1 (inactive)
4,Paenibacillus 1 (Paenibacillus castaneae),1.01 (inactive)
5,Community 6,1.03 (inactive)
6,Community 8,0.99 (inactive)
7,Microbacterium 1 (Microbacterium arborescens),1.02 (inactive)
8,Pseudomonas 3 (Pseudomonas mandelii),0.984 (inactive)
9,Aeromonas 2 (Aeromonas sobria),1.01 (inactive)
10,Pseudomonas 5 (Pseudomonas baetica),1.02 (inactive)
11,Arthrobacter 1 (Arthrobacter humicola),0.981 (inactive)
12,Neobacillus 1 (Neobacillus soli),1.06 (inactive)
13,Serratia 1 (Serratia sp. 2015-2462-01),1.02 (inactive)
14,Sphingomonas 2 (Sphingomonas sp.),1.01 (inactive)
15,Flavobacterium 1 (Flavobacterium glaciei),1 (inactive)
16,Rhizobium 1 (Rhizobium herbae),0.947 (inactive)

row,Target,relative growth
1,Aeromonas 3 (Aeromonas popoffii),1.02 (inactive)
2,Aeromonas 1 (Aeromonas sp. AE235),1.02 (inactive)
3,Pseudomonas 1 (Pseudomonas baetica),0.637 (inactive)
4,Community 4,1.09 (inactive)
5,Community 7,0.945 (inactive)
6,Prolinoborus 1 (Prolinoborus fasciculus),0.986 (inactive)
7,Community 10,1.03 (inactive)
8,Community 9,1.09 (inactive)
9,Hymenobacter 1 (Hymenobacter glaciei),1 (inactive)
10,Oryzobacter 1 (Oryzobacter terrae),0.925 (inactive)
11,Pseudomonas 6 (Pseudomonas sp.),1.1 (inactive)
12,Bacillus 1 (Bacillus foraminis),1.07 (inactive)
13,Pseudomonas 2 (Pseudomonas vancouverensis),0.985 (inactive)
14,Carnobacterium 1 (Carnobacterium gallinarum),1.19 (inactive)
15,Arthrobacter 3 (Arthrobacter sp.),1.07 (inactive)
16,Flavobacterium 2 (Flavobacterium succinicans),1.01 (inactive)
